# ELG1 repair inh = inhibitors of ELG1-dependent DNA repair in HEK293T cells. AID 504467. Potency, µM (doses to about 46.1 µM), for inactives: at the top dose activity change, negative = inhibition, usual class: inhibitors. HEK293T ELG1-luciferase reporter, luminescence, 16 h; DNA damage induced by 5-fluorouridine. actives 2.3% (n = 330,000); note: potency is the fitted concentration of half-maximal effect; nearly all actives have a fitted effect of over 55% in size
#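 Cells (2,000 per well) received 5-fluorouridine plus test compound or DMSO and were incubated 16 hr at 37 °C, 5% CO2. Luciferase activity was read by luminescence 30 min after ONE-Glo addition; signal suppression marked inhibition of damage-induced ELG1 function.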
# TDP1 cell CPT = growth inhibition of DT40 Tdp1-/-;hTDP1 cells with camptothecin (screen for TDP1 inhibitors) | Potency, µM (highest dose often 46.2 µM), without a hit: at the top dose activity change, negative = growth inhibition, most hits filed as inhibitors | actives 12% (n = 420,000) | AID 686979 | chicken DT40 Tdp1-/-;hTDP1 cells + 20 nM CPT, ATP luminescence, 48 h; note: potency is the fitted concentration of half-maximal effect; nearly all actives have a fitted effect of over 55% in size
#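 Chicken DT40 Tdp1-/- cells complemented with human TDP1, 400 cells/well, exposed to compounds plus 20 nM camptothecin for at least 48 h at 37 C; viability read as ATP content by CellTiter-Glo luminescence.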
# TDP1 cell noCPT = qHTS for Inhibitors of human tyrosyl-DNA phosphodiesterase 1 (TDP1): qHTS in cells in absence of CPT | Potency, µM (top dose mostly 46.2 µM), for inactives: top-dose activity change, negative = growth inhibition, usual class: inhibitors | actives 15% (n = 420,000) | AID 686978, 2013 | DT40 Tdp1-/- hTDP1 cells, no CPT, ATP luminescence, 48 h; note: potency is the fitted concentration of half-maximal effect; nearly all actives have a fitted effect of over 55% in size
#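 Chicken DT40 Tdp1-/- cells stably complemented with human TDP1 were seeded at 400 cells/well with DMSO in place of 20 nM camptothecin. After compound pinning, cells grew at least 48 hr at 37 °C; viability read by CellTiter-Glo luminescence.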
# Gal4-VP16 FLuc = inhibits Gal4-VP16 luciferase reporter, ROR gamma counter-screen; Potency, µM (series often up to 53.6 µM), for the others: at the top dose activity, negative = inhibition, most hits filed as inhibitors; actives 3.5% (n = 310,000); Drosophila S2 Gal4-VP16 UAS-luciferase, luminescence, 20 h;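 note: Gal4-VP16 expression switched on by copper sulfate through the metallothionein promoter; potency is the fitted concentration of half-maximal effect; nearly all actives have a fitted effect of over 50% in size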
# IL-1B inflam inh = inhibitors of inflammasome signaling (IL-1 beta secretion); THP-1 LPS/ATP IL-1B secretion, AlphaLISA, 16 h; hits give low values; activity change, % at 57.5 µM; actives 4.7% (n = 360,000); in the data active = activity change below about -50%; inconclusive = mostly about -30% to -49%
#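 Secreted IL-1B measured by AlphaLISA bead assay after 16 h compound exposure of THP-1 cells; compounds (final up to 57.5 uM) added 1 h before LPS (250 ng/mL) and ATP (1.25 mM) stimulation; lower signal means less secretion.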
# RORg inh = blocks mouse ROR gamma transcriptional activity | P51450 | Drosophila S2 Gal4-RORgamma UAS-luciferase reporter, 20 h | Potency, µM (series often up to 53.6 µM), for inactives: at the top dose activity change, negative = inhibition, hits mostly inhibitors | actives 5.4% (n = 310,000); note: potency is the fitted concentration of half-maximal effect; nearly all actives have a fitted effect of over 60% in size
# Target sequence (P51450 whole entry, looked up, the tested form may be a part): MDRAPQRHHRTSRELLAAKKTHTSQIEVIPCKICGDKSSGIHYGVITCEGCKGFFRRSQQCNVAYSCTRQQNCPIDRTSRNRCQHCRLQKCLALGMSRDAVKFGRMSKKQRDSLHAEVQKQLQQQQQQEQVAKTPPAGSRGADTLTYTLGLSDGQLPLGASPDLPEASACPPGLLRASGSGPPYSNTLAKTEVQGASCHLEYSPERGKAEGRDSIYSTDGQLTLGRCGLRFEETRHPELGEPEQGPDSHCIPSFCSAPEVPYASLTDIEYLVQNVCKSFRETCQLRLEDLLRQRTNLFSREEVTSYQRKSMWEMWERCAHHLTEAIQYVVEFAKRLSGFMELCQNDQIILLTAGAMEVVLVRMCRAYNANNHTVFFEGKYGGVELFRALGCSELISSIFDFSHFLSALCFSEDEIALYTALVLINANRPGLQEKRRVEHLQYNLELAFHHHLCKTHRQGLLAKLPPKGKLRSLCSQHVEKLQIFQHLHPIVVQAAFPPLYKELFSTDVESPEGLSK
#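 ROR gamma transcriptional activity was tracked as Gal4-UAS luciferase output in stably transfected Drosophila Schneider cells, with compound added 1 hr before 700 uM copper sulfate induction and a 20 hr ambient-temperature incubation.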
# Active calls of the source: *; ? = inconclusive; nt = no result shown; [ ] = another dose, or the depositor's remark. A selection: hits, their analogues and other compounds. The true share with any hit is near 21%. Unless noted, calls come from the whole dose curve; as a rule, active = well fitted curve in the direction sought with a large enough effect; inconclusive = small, poorly fitted or top-dose-only effect, or another doubt; inactive = no such curve, though single readings can be large; an effect the other way counts as inactive or inconclusive. % is set by controls: 0 for no effect and ±100 for the full control effect.
SMILES,ELG1 repair inh,TDP1 cell CPT,TDP1 cell noCPT,Gal4-VP16 FLuc,IL-1B inflam inh,RORg inh
Cc1nc2c(C(=O)NCc3ccco3)cnn2c(C)c1Cc1ccc(F)cc1Cl,-9%,11µM*,?,-11%,0,?
Cc1coc2c1c(C)cc1oc(=O)cc(C)c12,nt,19%,6%,nt,nt,nt
CCOc1ccc(N2CC(c3nc(-c4cc(OC)c(OC)c(OC)c4)no3)CC2=O)cc1 (stereo not drawn),nt,?,26µM*,nt,nt,nt
Cc1noc(C)c1S(=O)(=O)N(C)C[C@@H]1OCc2cnnn2CCCC(=O)N([C@H](C)CO)C[C@@H]1C,nt,4%,11%,nt,10,nt
CCC(CC)(CC(=O)Nc1cccc(/C=C/c2nc(C3CCC3)cs2)c1)C(=O)O,nt,-11%,?,?,nt,-43%
Cn1c(CCCNC(=O)c2ccccc2)nc2ccccc21,-19%,-21%,-26%,3%,17,1%
Cc1ccc(NC(=O)CN2C(=O)NC3(CCCCC3C)C2=O)cc1S(=O)(=O)N1CCCCC1 (stereo not drawn),-1%,?,?,nt,-14,nt
CCOc1c2ccccc2nn1CCO,13%,0%,-1%,nt,26,nt
CCOC(=O)c1cc(CC)sc1NC(=O)C1CC1,-9%,?,?,-7%,-3,13%
CCC(c1nnnn1-c1c(C)cccc1C)N1CCN(C/C=C/c2ccccc2)CC1 (stereo not drawn),nt,6.5µM*,7.3µM*,nt,-20,nt
CCc1nc2ccc(C(=O)NCc3ccc(OC)cc3)cn2c1N(C)Cc1ccc(OC)cc1,nt,?,21µM*,nt,-11,nt
COc1cccc(-c2nc(-c3ccccn3)no2)c1,?,?,?,4.5µM*,17,?
COc1ccc2c(C#N)c3ccccn3c2c1,?,?,23µM*,3%,-9,23%
CCNc1nc(N)c(C(=O)c2ccc(Cl)s2)s1,?,-1%,1%,?,-96*,-7%
COC(=O)c1ccc(C(NC(=O)OCc2ccccc2)/C(F)=C/[C@@H](C)C(=O)Nc2ccc(OC)cc2)cc1 (stereo partly drawn),nt,nt,nt,?,nt,20µM*
O=C1c2ccccc2CN1C(CO)Cc1ccccc1 (stereo not drawn),15%,1%,3%,-3%,-3,-11%
COc1cc2nc(CCc3nc4cc(OC)c(OC)cc4[nH]3)[nH]c2cc1OC,nt,5.6µM*,2µM*,nt,nt,nt
CCNc1nc(NC(C)(C)C)nc(N2CCCC2)n1,-20%,18µM*,?,?,27,-29%
O=C(N/N=C1/C[C@@H](O)[C@@H](O)[C@@H]2[C@H]3C(=O)N(c4ccc(F)cc4F)C(=O)[C@@H]3CC[C@@H]12)OCc1ccccc1,nt,nt,nt,-5%[10 µM],nt,0%[10 µM]
COCCN(C)C(=O)c1cnn(-c2nccc(-c3cc(OC)ccc3OC)n2)c1C,nt,0%[9.04 µM],-17%,nt,nt,nt
CCCS(=O)(=O)c1c(S(=O)(=O)CCC)c2cc(C(C)(C)C)ccn2c1C(=O)c1ccccc1,nt,18µM*,16µM*,nt,nt,nt
CC(C)C(C)(C)C(C)(C)C(C)(C)S,nt,11%[92.5 µM],6%[92.5 µM],-6%,nt,2%
CCOC(=O)c1c(NC(=O)CSc2nnnn2-c2ccccc2OCC)sc2c1CC(C)(C)NC2(C)C,?,?,15µM*,nt,-78*,nt
CCCCN(C(=O)CCC(=O)Nc1cc(C)on1)C(C(=O)NC1CCCC1)c1ccc(OCC)cc1 (stereo not drawn),-12%,?,16µM*,-4%,-16,11%
Cc1ccc2c(c1)C1CC(C)(O2)N(c2cccc(C(=O)NC3CCN(Cc4ccccc4)CC3)c2)C(=O)N1 (stereo not drawn),0%,?,?,0%,-53*,-16%
CC(C)(C)C(=O)NNC(=O)C1CC1(c1ccccc1)c1ccccc1 (stereo not drawn),0%,-1%,-6%,7%,0,10%
CCOc1ccc(N(CC)C(=O)c2cc3c(s2)-c2ccc(Cl)cc2SC3)cc1,nt,12µM*,?,nt,nt,nt

# Screening results from PubChem.
